Laboratory results from PubChem BioAssay (NCI).
Compounds without any hit were thinned out: in the full panel of roughly 83,000, 20% have a hit.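 Negative percent growth values reflect cell death: -40 means 40% of the cells present at the start died, and -100 means all died.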 Values without a mark were called inactive. Calls of active or inactive are those of the source. How the source made its calls: active means growth percent below 10; inactive means the rest.

What follows are compounds tested on HCT-116 colon (assay: NCI-60 one-dose screen, 48 h (100 = growth as untreated, 0 = no growth, -100 = all killed)). Details: 10 µM unless noted.

Row | SMILES | growth
1 | O=C(Nc1ccccc1Cl)OCCN1CCOCC1 | 73.8%
2 | O=C(/C=C/C12c3ccccc3C(c3ccccc31)C1C(=O)N(c3ccc(Cl)cc3)C(=O)C12)c1ccccn1 (centres undefined) | -69.2% (active)
3 | CN1CCN(c2ccc(Nc3ncc(Cl)c(NC[C@@H]4CCCO4)n3)cc2)CC1 | 4.74% (active)
4 | Cc1ccc(S(=O)(=O)N(CC[C@@H]2C[C@H]2c2cc3ccccc3o2)C(=O)NC2CCCCC2)cc1 | 85%
5 | CCCCCOC(=O)c1ccc(NC(=O)CNCC(C)C)cc1 | 84.9%
6 | Cl.Fc1c[c-]c(-c2ccccn2)c(F)c1.[Pt].c1ccc([PH+](C[PH+](c2ccccc2)c2ccccc2)c2ccccc2)cc1 | -83.4% (active)
7 | COc1cc(C2C=C(c3cccc(NC(C)=O)c3)Nc3ncnn32)cc(OC)c1OC (centres undefined) | 20.3%
8 | O=C(NCCN1CCC(O)CC1)c1cc2c(o1)C(=O)c1ccccc1C2=O | -81.5% (active)
9 | CN(C)CCN1C(=O)c2cccc3c(-c4ccc(-c5nc6c7ccccc7c7ccccc7c6[nH]5)cc4)ccc(c23)C1=O | 65.1%
10 | CC(/C=N/NC(=O)c1cc(-c2ccco2)[nH]n1)=C\c1ccccc1 | 99.3%
11 | CC(C)N(CCOC(=O)Nc1ccccc1Cl)C(C)C | 84.9%
12 | O=C(NCOC(O)C(Cl)(Cl)Cl)NCOC(O)C(Cl)(Cl)Cl (centres undefined) | 99.9%
13 | CCn1c(Sc2nnc(Nc3ccccc3)s2)nc2c1c(=O)n(C)c(=O)n2C | 94.7%
14 | COc1ccc(-c2nc3sccn3c2/C=C/C(=O)c2c[nH]c3ccccc23)cc1 | 69.5%
